Reference: PubChem BioAssay (Tox21)
Active and inactive are the calls of the source. Calls come from the whole dose curve.

The compounds below were run against Muscarinic acetylcholine receptor M1 (Homo sapiens) (UniProt P11229) (assay: Cholinergic receptor muscarinic 1 (CHRM1) small molecule agonists, cell-based qHTS assay (AID 1963589; note: nearly all actives have a fitted effect of over 35% in size)). Settings: CHRM1-CHO cells, agonist mode, calcium flux fluorescence; series mostly up to 76.8 µM; activation: at the top concentration.
Text: National Center for Advancing Translational Sciences [NCATS]
Division of Preclinical Innovation [DPI]
U.S. Environmental Protection Agency [EPA]
National Institutes of Environmental Health Sciences [NIEHS]
National Toxicology Program [NTP]
U.S. Food and Drug Administration [FDA]
The CHRM1 is a muscarinic receptor. This receptor plays a crucial role in learning and memory processes and has long been identified as a promising therapeutic target for the improvement of cognitive decline in Alzheimer's disease (AD). The CHRM1-CHO cell line stably expressing human muscarinic acetylcholine receptor M1 (CHRM1) can be used for screening agonists and antagonists of interactions between CHRM1 and its ligands. The CHRM1-CHO Calcium Flux Assay is a homogeneous fluorescence-based assay for detecting the intracellular calcium level using FDSS kinetic plate reader system.
CHRM1-CHO cells were dispensed at 1000 cells/3uL/well in 1536-well black-clear bottom plates using a Multidrop Dispenser. After the assay plates were incubated at a 37 C/5% CO2 incubator for 18 h, 3 uL of Dye Loading Buffer was transferred to the assay plate by a Flying Reagent Dispenser. The assay plates were incubated at 37 C for 1h. For agonist mode, 23 nL of compounds dissolved in DMSO, positive controls or DMSO only was transferred to the assay plate by a pin tool. […] Each test compound was measured at 15 concentrations in three independent runs.
% is set by controls: 0 for no effect and ±100 for the full control effect.

Muscarinic acetylcholine receptor M1 (Homo sapiens), sequence (P11229 whole entry, looked up): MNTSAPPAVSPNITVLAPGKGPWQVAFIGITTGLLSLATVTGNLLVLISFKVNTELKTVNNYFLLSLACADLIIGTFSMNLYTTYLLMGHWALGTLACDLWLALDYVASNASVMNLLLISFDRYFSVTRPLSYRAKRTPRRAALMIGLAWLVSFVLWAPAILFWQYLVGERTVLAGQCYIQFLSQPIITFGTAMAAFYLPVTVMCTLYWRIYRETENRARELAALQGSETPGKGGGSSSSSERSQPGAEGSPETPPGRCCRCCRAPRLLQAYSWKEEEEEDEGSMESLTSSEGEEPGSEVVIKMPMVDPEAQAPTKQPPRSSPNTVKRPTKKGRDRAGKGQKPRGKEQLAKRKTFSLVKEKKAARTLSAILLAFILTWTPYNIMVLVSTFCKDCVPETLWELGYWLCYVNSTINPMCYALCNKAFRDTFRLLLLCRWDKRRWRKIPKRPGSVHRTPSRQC

Q: N[C@@H](Cc1ccc(O)cc1)C(=O)O was tested. Which activation did it give?
A: 0.14% [at 6.97 µM] (inactive)

Q: How did the “activation” value turn out when O=C(Oc1cccc2cccnc12)c1ccccc1 was run?
A: 0.137% [at 35.3 µM] (inactive)

Q: Which “activation” value does the source give for O=S(=O)(O)c1cc(I)c(O)c2ncccc12 here?
A: 0.649% [at 35.3 µM] (inactive)

Q: Nc1ccccc1Nc1ccccc1 was tested. Which “activation” value did it give?
A: 6.76% (inactive)

Q: How did the “activation” value turn out when c1ccc(B(c2ccccc2)c2ccccc2)cc1 was run?
A: -0.808% (inactive)

Q: With O=C(N[C@@H](c1ccccc1)[C@@H]1CCCCN1)c1cccc(C(F)(F)F)c1Cl as the compound, how does the “activation” value read?
A: 0.341% (inactive)

Q: How did the “activation” value turn out when C[C@@H](O)[C@H]1C(=O)N2C(C(=O)O)=C(S[C@@H]3CN[C@H](CNS(N)(=O)=O)C3)[C@H](C)[C@H]12 was run?
A: -0.0739% [at 35.3 µM] (inactive)

Q: With CSC(=O)c1cccc2nnsc12 as the compound, how does the “activation” value read?
A: 2.76% (inactive)

Q: For Cc1cc(O)c(C(C)C)cc1Cl, which “activation” value is on record?
A: -0.263% [at 35.3 µM] (inactive)

Q: C=CCOCC(O)CS(=O)(=O)O (stereo not given) was tested. Which “activation” value did it give?
A: -0.279% (inactive)

Q: For Cc1c(-c2cccnc2)c2ccccc2n1CCCCC(=O)O, which “activation” value is on record?
A: 0.495% (inactive)

Q: Which “activation” value does the source give for C[C@H](NC(CCc1ccccc1)C(=O)O)C(=O)N1CCC[C@H]1C(=O)O (stereo not given in full) here?
A: 0.0274% [at 35.3 µM] (inactive)

Q: For CC1(C)CC(=O)CC(C)(C)N1, which “activation” value is on record?
A: 0.405% (inactive)

Q: How did the “activation” value turn out when CCCCCCOc1ccccc1C(N)=O was run?
A: 2.84% [at 35.3 µM] (inactive)

Q: With CCC(Cl)CC(Cl)C(Cl)C(Cl)C(Cl)C(C)Cl (stereo not given) as the compound, how does the activation read?
A: -0.121% [at 15.8 µM] (inactive)

Q: For c1cnc(N2CCN(Cc3ccc4c(c3)OCO4)CC2)nc1, which “activation” value is on record?
A: -0.591% [at 35.3 µM] (inactive)

Q: COCCc1ccc(OCC2CO2)cc1 (stereo not given) was tested. Which “activation” value did it give?
A: 0.0476% [at 35.3 µM] (inactive)

Q: How did the “activation” value turn out when CNC1CCCN(c2c(F)cc3c(=O)c(C(=O)O)cn(C4CC4)c3c2OC)C1 (stereo not given) was run?
A: -0.0475% [at 35.3 µM] (inactive)

Q: How did the “activation” value turn out when CC(C)(Cc1c[nH]c2ccccc12)NCC(O)COc1ccccc1C#N (stereo not given) was run?
A: -0.109% [at 35.3 µM] (inactive)

Q: Cc1cc(Cl)c(C)cc1Cl was tested. Which “activation” value did it give?
A: 1.56% (inactive)

Q: Which “activation” value does the source give for CCC(C)(CCC(C)C)C(=O)[O-].CCC(C)(CCC(C)C)C(=O)[O-].[Zn+2] (stereo not given) here?
A: -0.549% (inactive)

Q: CCOC(=O)C1=NN(c2ccccc2)C(=O)C1 was tested. Which “activation” value did it give?
A: 8.73% (inactive)

Q: Which “activation” value does the source give for C#CCN(C)CCCOc1ccc(Cl)cc1Cl here?
A: 1.91% [at 35.3 µM] (inactive)

Q: Which “activation” value does the source give for Nc1ccc(F)cc1 here?
A: -0.436% (inactive)

Q: With CC(C)c1nnc2ccc(-c3ocnc3-c3cc(F)ccc3F)cn12 as the compound, how does the “activation” value read?
A: -0.461% (inactive)

Q: Which “activation” value does the source give for O=C(O)CCCCCCCCCCCBr here?
A: -0.929% (inactive)

Q: CNC(=O)C(c1ccccc1)c1ccccc1 was tested. Which “activation” value did it give?
A: -0.655% (inactive)

Q: CCn1nc(C)c2c1C(=O)NCC(c1ccc(O)cc1)=N2 was tested. Which “activation” value did it give?
A: -0.514% (inactive)

Q: Which “activation” value does the source give for N#CCCOCCOCCC#N here?
A: -0.378% (inactive)

Q: CC(C)OC(=O)OCOP(=O)(CO[C@H](C)Cn1cnc2c(N)ncnc21)OCOC(=O)OC(C)C was tested. Which “activation” value did it give?
A: -0.164% [at 35.3 µM] (inactive)

Q: With COc1nc(N)nc2c1ncn2[C@@H]1O[C@H](CO)[C@@H](O)[C@@H]1O as the compound, how does the “activation” value read?
A: -0.0385% [at 35.3 µM] (inactive)

Q: How did the “activation” value turn out when COC(=O)C1=C(C)NC(C)=C(C(=O)OCC(C)=O)C1c1ccccc1[N+](=O)[O-] (stereo not given) was run?
A: 0.888% [at 35.3 µM] (inactive)

Q: CC(C)(C)c1ccc(-c2ccc(C(C)(C)C)cc2)cc1 was tested. Which “activation” value did it give?
A: 0.242% (inactive)

Q: CC(C)(C)CC(C)(C)c1ccccc1O was tested. Which “activation” value did it give?
A: 11.7% (inactive)

Q: COc1ccc2cc1Oc1ccc(cc1)C[C@H]1c3c(cc4c(c3Oc3cc5c(cc3OC)CCN(C)[C@@H]5C2)OCO4)CCN1C was tested. Which “activation” value did it give?
A: -0.428% [at 35.3 µM] (inactive)

Q: How did the “activation” value turn out when CCCCCCCOC(=O)CCC was run?
A: 6.62% (inactive)

Q: Which “activation” value does the source give for CCN1C=CN(C)C1C (stereo not given) here?
A: 0.083% (inactive)

Q: How did the “activation” value turn out when COC(=O)[C@H]1[C@H]2C[C@@H]3c4[nH]c5cc(OC)ccc5c4CCN3C[C@H]2C[C@@H](OC(=O)/C=C/c2ccc(O)c(OC)c2)[C@@H]1OC was run?
A: 0% [at 35.3 µM] (inactive)

Q: With c1ccc2sc(SN(C3CCCCC3)C3CCCCC3)nc2c1 as the compound, how does the “activation” value read?
A: 0.743% (inactive)

Q: Which “activation” value does the source give for COc1cc2c(cc1OC)-c1cc(=Nc3c(C)cc(C)cc3C)n(C)c(=O)n1CC2 here?
A: 1.13% [at 35.3 µM] (inactive)
